Records with an inconclusive call do not appear. A call without a number means that no potency is given here. The source made the active and inactive calls. Unless noted, calls come from the whole dose curve; as a rule, active = well fitted curve in the direction sought with a large enough effect in the repeat runs; inconclusive = weak or mixed curves; inactive = no such curve, though single readings can be large; an effect the other way counts as inactive or inconclusive.
Tests used:
[1] = molecular target: Peroxisome proliferator-activated receptor delta (Homo sapiens) (UniProt Q03181); experiment: qHTS assay to identify small molecule agonists of the peroxisome proliferator-activated receptor delta (PPARd) signaling pathway (AID 743212; calls by dose curve)
Procedure, shortened: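 GeneBLAzer PPARd UAS-bla HEK293H cells (beta-lactamase reporter under UAS control), plated and rested 5 h at 37 C, then exposed to compounds in DMSO at 37 C; LiveBLAzer B/G FRET substrate added, 2 h room temperature, fluorescence read.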

[2] = qHTS assay to identify small molecule antagonists of the peroxisome proliferator-activated receptor delta (PPARd) signaling pathway - cell viability counter screen (AID 743213); note: nearly all actives have a fitted effect of over 50% in size
Procedure, shortened: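 Viability counter-screen, qHTS format: PPARd-bla HEK293H, L165041 300 nM final, 17 h compound exposure at 37 C, CellTiter-Glo luminescence after 30 min RT.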

[3] = qHTS assay to identify small molecule agonists of the farnesoid-X-receptor (FXR) signaling pathway - cell viability counter screen (AID 743218); note: nearly all actives have a fitted effect of over 45% in size; note: potency is the fitted concentration of half-maximal effect
Procedure, shortened: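 FXR-UAS-bla HEK 293T cells exposed to compounds for 16 h at 37C. Cytotoxicity read in the same wells by CellTiter-Glo luminescence after 30 min at room temperature, following the beta-lactamase FRET read.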

[4] = qHTS assay to identify small molecule antagonists of the farnesoid-X-receptor (FXR) signaling pathway - cell viability counter screen (AID 743221; active = well fitted cell-killing curve with a large enough effect in the repeat runs, not every such curve was filed as active; note: nearly all actives have a fitted effect of over 50% in size)
Procedure, shortened: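 Multiplexed counter screen: viability of FXR-bla HEK 293T cells under agonist stimulation by chenodeoxycholic acid (50 uM, final) and test compound for 16 h at 37 C, measured by CellTiter-Glo luminescence in the reporter wells.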

[5] = molecular target: Vitamin D3 receptor (Homo sapiens) (UniProt P11473); experiment: qHTS assay to identify small molecule antagonists of the vitamin D receptor (VDR) signaling pathway (AID 743223; active = well fitted inhibition curve with a large enough effect in the signal ratio in the repeat runs, not every such curve was filed as active; the % refers to the signal ratio)
Procedure, shortened: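 Cells carrying a VDR-driven beta-lactamase reporter (VDR-bla) were co-treated with compound and 3 nM final 1alpha,25-dihydroxyvitamin D3 for 16 h at 37C; reporter activity was measured as FRET substrate fluorescence after 2 h at room temperature.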

[6] = qHTS assay to identify small molecule agonists of the vitamin D receptor (VDR) signaling pathway - cell viability counter screen (AID 743224); note: nearly all actives have a fitted effect of over 50% in size; note: potency is the fitted concentration of half-maximal effect
Procedure, shortened: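 VDR-bla cells, 4 h after plating, exposed to compounds for 16 h at 37C; viability then read in the same wells as CellTiter-Glo luminescence after 30 min at room temperature, following the bla FRET read.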

[7] = qHTS assay to identify small molecule antagonists of the vitamin D receptor (VDR) signaling pathway - cell viability counter screen (AID 743225); note: nearly all actives have a fitted effect of over 50% in size; note: potency is the fitted concentration of half-maximal effect
Procedure, shortened: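 HEK293T VDR-bla; cpd + 1a,25-(OH)2D3 3 nM final, 16 h 37C/5% CO2; B/G FRET substrate 2 h RT; then CellTiter-Glo 30 min RT, luminescence.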

[8] = qHTS assay to identify small molecule agonists of the NFkB signaling pathway (AID 1159509; active = well fitted curve in the direction sought with a large enough effect in the signal ratio in the repeat runs, not every such curve was filed as active; the % refers to the signal ratio; note: series mostly up to about 61 µM)
Procedure, shortened: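 After overnight attachment, reporter cells received test compounds, DMSO or positive controls and were incubated 5 hr at 37 C. FRET substrate was then added for 1.5 hr at room temperature before dual-emission fluorescence reading.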

[9] = qHTS assay to identify small molecule agonists of the NFkB signaling pathway - cell viability counter screen (AID 1159515; calls by dose curve; note: series mostly up to about 61 µM; nearly all actives have a fitted effect of over 55% in size)
Procedure, shortened: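 NFkB-bla ME-180 cells, 2,000/well, plated overnight at 37 C; compound added for 5 hr at 37 C. Viability read in the same wells as the bla reporter, by CellTiter-Glo luminescence after 30 min at room temperature.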

[10] = qHTS assay to identify small molecule agonists of the endoplasmic reticulum stress response signaling pathway (AID 1159516; active = well fitted activation curve with a large enough effect in the signal ratio in the repeat runs, not every such curve was filed as active; the % refers to the signal ratio)
Procedure, shortened: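 CellSensor ESRE-bla HeLa cells, 1,500 per well, plated overnight, then exposed to compounds for 5 hr at 37 C. Beta-lactamase reporter read with LiveBLAzer B/G FRET substrate after 2 hr at room temperature, 405 nm excitation, 460 and 530 nm emission.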

[11] = qHTS assay to identify small molecule agonists of the endoplasmic reticulum stress response signaling pathway - cell viability counter screen (AID 1159517; calls by dose curve)
Procedure, shortened: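 Luminescence readout: CellTiter-Glo, 30 min RT, same wells as the ESRE-bla reporter read. HeLa ESRE-bla, 1,500 cells/well, o/n 37 C; cpd 5 hr 37 C/5% CO2.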

[12] = qHTS assay to identify small molecule antagonists of the retinoid-related orphan receptor gamma (ROR-gamma) signaling pathway - cell viability counter screen (AID 1159520); note: nearly all actives have a fitted effect of over 50% in size
Procedure, shortened: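 Tet-on ROR gamma CHO cells (1,000/well) were plated 4 hr, given compounds in DMSO for 2 hr at 37 C, then induced with 1 uM final doxycycline for 16 hr. Viability was read as ATP by CellTiter-Glo luminescence after 30 min.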

[13] = qHTS assay to identify small molecule agonists of the AP-1 signaling pathway - cell viability counter screen (AID 1159525; calls by dose curve; note: nearly all actives have a fitted effect of over 55% in size)
Procedure, shortened: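 ME-180 AP-1-bla, 2500 cells/well, Opti-MEM + 0.5% dialyzed FBS; overnight 37 °C; cpd 15-pt titration, 5 h 37 °C; CellTiter-Glo 30 min RT; luminescence read; normalised to TOAB and DMSO controls.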

[14] = qHTS assay to identify small molecule agonists of the peroxisome proliferator-activated receptor delta (PPARd) signaling pathway - cell viability counter screen (AID 743211); note: nearly all actives have a fitted effect of over 55% in size; note: potency is the fitted concentration of half-maximal effect
Procedure, shortened: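 Counter screen for cytotoxicity run in parallel with the PPARd reporter screen. Beta-lactamase reporter HEK293H cells exposed to compounds 17 h; ATP-based CellTiter-Glo luminescence quantified viability.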

[15] = molecular target: Peroxisome proliferator-activated receptor delta (Homo sapiens) (UniProt Q03181); experiment: qHTS assay to identify small molecule antagonists of the peroxisome proliferator-activated receptor delta (PPARd) signaling pathway (AID 743215; active = well fitted inhibition curve with a large enough effect in the signal ratio in the repeat runs, not every such curve was filed as active; the % refers to the signal ratio;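 note: cells stimulated with agonist L165041 at 300 nM final during compound exposure; series mostly up to about 62 µM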)
Procedure, shortened: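 PPARd-bla HEK293H cells (UAS-bla reporter) preincubated 5 h, then given compound plus 300 nM final L165041 agonist for 17 h at 37 C. Beta-lactamase activity read by LiveBLAzer B/G FRET substrate fluorescence after 2 h at room temperature.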

[16] = molecular target: Nuclear receptor ROR-gamma (Homo sapiens) (UniProt P51449); experiment: qHTS assay to identify small molecule antagonists of the retinoid-related orphan receptor gamma (ROR-gamma) signaling pathway (AID 1159521; note: nearly all actives have a fitted effect of over 50% in size; note: potency is the fitted concentration of half-maximal effect)
Procedure, shortened: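 Cells were plated, rested 4 h at 37 C, exposed to compounds for 2 h, then given 1 uM final doxycycline hyclate to induce RORγ expression. After 16 h, ONE-Glo luminescence from the ROR response element reporter was measured.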

[17] = qHTS assay to identify small molecule agonists of the AP-1 signaling pathway (AID 1159526; calls by dose curve)
[18] = molecular target: Vitamin D3 receptor (Homo sapiens) (UniProt P11473); experiment: qHTS assay to identify small molecule agonists of the vitamin D receptor (VDR) signaling pathway (AID 743222; calls by dose curve)
Procedure, shortened: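 VDR-bla cells plated 4 h at 37 C, then exposed to compounds for 16 h at 37 C. Beta-lactamase reporter activity measured by fluorescence after 2 h room-temperature loading with LiveBLAzer B/G FRET substrate.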

[19] = molecular target: Bile acid receptor (Homo sapiens) (UniProt Q96RI1); experiment: qHTS assay to identify small molecule antagonists of the farnesoid-X-receptor (FXR) signaling pathway (AID 743217; active = well fitted inhibition curve with a large enough effect in the signal ratio in the repeat runs, not every such curve was filed as active; the % refers to the signal ratio)
Procedure, shortened: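 FXR-UAS-bla HEK 293T cells (beta-lactamase reporter) given compound plus chenodeoxycholic acid (50 uM final), 16 h at 37C. LiveBLAzer B/G FRET substrate added for 2 h at room temperature; fluorescence read.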

[20] = molecular target: Bile acid receptor (Homo sapiens) (UniProt Q96RI1); experiment: qHTS assay to identify small molecule agonists of the farnesoid-X-receptor (FXR) signaling pathway (AID 743220; active = well fitted activation curve with a large enough effect in the signal ratio in the repeat runs, not every such curve was filed as active; the % refers to the signal ratio)
Procedure, shortened: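 Beta-lactamase reporter under UAS control in GeneBLAzer FXR HEK 293T cells (5000/well) measured with LiveBLAzer FRET substrate after 2 h at room temperature. Compound exposure lasted 16 h at 37C.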

Sequence of Bile acid receptor (Homo sapiens) (Q96RI1 whole entry, looked up): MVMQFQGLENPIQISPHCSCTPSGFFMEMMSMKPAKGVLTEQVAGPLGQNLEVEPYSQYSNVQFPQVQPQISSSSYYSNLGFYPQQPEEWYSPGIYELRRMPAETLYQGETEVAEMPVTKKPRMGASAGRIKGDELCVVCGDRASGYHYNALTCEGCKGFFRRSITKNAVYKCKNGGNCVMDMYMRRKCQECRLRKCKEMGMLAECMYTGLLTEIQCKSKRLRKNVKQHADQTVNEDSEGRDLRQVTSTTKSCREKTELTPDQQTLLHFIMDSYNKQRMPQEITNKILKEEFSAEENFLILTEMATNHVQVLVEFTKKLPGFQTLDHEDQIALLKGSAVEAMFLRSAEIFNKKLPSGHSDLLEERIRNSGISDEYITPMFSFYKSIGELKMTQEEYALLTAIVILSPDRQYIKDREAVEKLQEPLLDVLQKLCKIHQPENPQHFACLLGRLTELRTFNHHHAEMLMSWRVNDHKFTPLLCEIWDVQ
Sequence of Vitamin D3 receptor (Homo sapiens) (P11473 whole entry, looked up): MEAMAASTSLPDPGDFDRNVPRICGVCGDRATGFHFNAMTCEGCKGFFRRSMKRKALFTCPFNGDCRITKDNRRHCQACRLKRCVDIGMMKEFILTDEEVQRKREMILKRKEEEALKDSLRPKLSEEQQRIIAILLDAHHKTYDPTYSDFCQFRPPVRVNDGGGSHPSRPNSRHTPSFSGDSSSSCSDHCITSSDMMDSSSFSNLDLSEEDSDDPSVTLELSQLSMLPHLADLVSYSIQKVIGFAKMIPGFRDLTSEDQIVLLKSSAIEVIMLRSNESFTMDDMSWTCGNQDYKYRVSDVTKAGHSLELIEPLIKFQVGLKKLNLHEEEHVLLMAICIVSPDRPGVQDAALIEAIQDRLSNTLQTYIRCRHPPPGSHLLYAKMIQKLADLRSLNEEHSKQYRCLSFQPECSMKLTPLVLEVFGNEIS
Sequence of Peroxisome proliferator-activated receptor delta (Homo sapiens) (Q03181 whole entry, looked up): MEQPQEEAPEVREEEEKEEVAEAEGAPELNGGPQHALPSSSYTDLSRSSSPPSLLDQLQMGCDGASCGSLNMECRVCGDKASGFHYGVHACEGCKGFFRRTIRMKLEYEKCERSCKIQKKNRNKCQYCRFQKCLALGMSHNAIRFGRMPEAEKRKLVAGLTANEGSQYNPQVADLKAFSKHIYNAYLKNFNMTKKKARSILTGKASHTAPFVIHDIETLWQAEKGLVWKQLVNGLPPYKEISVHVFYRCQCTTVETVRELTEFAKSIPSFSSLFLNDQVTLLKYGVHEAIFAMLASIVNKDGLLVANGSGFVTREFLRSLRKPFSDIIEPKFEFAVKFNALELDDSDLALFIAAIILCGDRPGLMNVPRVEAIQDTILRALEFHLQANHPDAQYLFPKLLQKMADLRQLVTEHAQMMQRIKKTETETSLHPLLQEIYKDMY

Structure (SMILES) | outcome [1] | Potency [2] | Potency [3] | Potency [4] | outcome [5] | Potency [6] | Potency [7] | outcome [8] | Potency [9] | outcome [10] | Potency [11] | Potency [12] | Potency [13] | Potency [14] | Potency [15] | Potency [16] | outcome [17] | outcome [18] | Potency [19] | outcome [20]
CC[C@H]1C[C@H]2[C@@H]3CCC4=CC(=O)CC[C@@H]4[C@H]3CC[C@]2(C)[C@H]1O | inactive | inactive | inactive | inactive | inactive | inactive | inactive | inactive | inactive | inactive | inactive | inactive | inactive |  |  |  |  |  |  | 
C[N+](C)(C)CCCl | inactive | inactive | inactive | inactive | inactive | inactive | inactive | inactive | inactive | inactive |  | inactive | inactive | inactive | inactive | inactive | inactive |  |  | 
N#CCC#N |  | inactive | inactive | inactive |  | inactive | inactive | inactive | inactive | inactive | inactive |  | inactive | inactive | inactive | 27.3 µM (active) |  | inactive |  | 
CCOP(=O)(OCC)O/C(=C/Cl)c1ccc(Cl)cc1Cl |  | inactive | inactive |  |  |  |  | inactive | inactive | inactive | inactive |  | inactive | inactive | inactive | 68.6 µM (active) |  | inactive |  | 
O=C(NC(=O)c1c(F)cccc1F)Nc1cc(Cl)c(Oc2ncc(C(F)(F)F)cc2Cl)c(Cl)c1 |  | inactive | 37.3 µM (active) |  |  |  |  | inactive | inactive | inactive | inactive |  | inactive |  | inactive | 20.8 µM (active) |  |  |  | 
O=[Se]=O |  | inactive | inactive | inactive |  | inactive | inactive | inactive | inactive | inactive | inactive |  | inactive | inactive |  |  | inactive | inactive | inactive | inactive
CCCCC(O)(Cn1cncn1)c1ccc(Cl)cc1Cl (centres undefined) |  |  | inactive |  |  | 48.9 µM (active) | 54.9 µM (active) | inactive | inactive | inactive | inactive |  |  | 54.9 µM (active) |  | 54.4 µM (active) |  |  |  | inactive
Clc1ccc(C2(Cn3cncn3)CC(Br)CO2)c(Cl)c1 (centres undefined) |  | inactive | inactive | inactive |  | inactive | inactive | inactive | inactive | inactive | inactive | inactive | inactive | inactive | inactive |  | inactive | inactive |  | inactive
COc1ccc(-c2ccccc2)cc1NNC(=O)OC(C)C |  |  |  |  |  | 57.2 µM (active) | 51 µM (active) | inactive | inactive | inactive | inactive | inactive | inactive | inactive |  |  | inactive | inactive |  | inactive
C[C@]12CC[C@H]3[C@@H](CCC4=CC(=O)CC[C@@H]43)[C@@H]1CC[C@@H]2OC(=O)CCC1CCCCC1 | inactive | inactive | inactive | inactive |  | inactive | inactive | inactive | inactive | inactive | inactive | inactive | inactive |  | inactive |  | inactive | inactive |  | 
CO/C=C(/C(=O)OC)c1ccccc1COc1cccc(C(F)(F)F)n1 |  | inactive | inactive | inactive |  |  |  | inactive | inactive | inactive | inactive |  | inactive |  |  | 0.769 µM (active) | inactive |  |  | inactive
CCBr | inactive | inactive | inactive | inactive | inactive | inactive | inactive | inactive | inactive | inactive |  | inactive | inactive | inactive | inactive | inactive | inactive | inactive |  | 
ClCc1cccc(Cl)c1 |  | inactive | inactive | inactive |  | inactive | inactive | inactive | inactive | inactive | inactive | inactive |  | inactive | inactive |  | inactive | inactive | inactive | inactive
CCCCNP(N)(N)=S | inactive | inactive | inactive |  | inactive | inactive | inactive | inactive | inactive | inactive | inactive | inactive | inactive | inactive | inactive |  |  |  | inactive | inactive
O=C(N[C@H](c1ccccc1)[C@@H]1CN2CCC1CC2)c1c(Cl)ccc(C(F)(F)F)c1Cl |  | inactive | 70.2 µM (active) |  |  |  | inactive | inactive | inactive | inactive | inactive | inactive | inactive | 78.8 µM (active) |  |  |  | inactive |  | inactive
CCCC(=O)Cl | inactive | inactive | inactive | inactive | inactive | inactive | inactive | inactive | inactive | inactive |  | inactive | inactive | inactive | inactive | inactive | inactive | inactive | inactive | inactive
CCCCCCCCCCOC(=O)c1ccccc1C(=O)OCCCCCCCCCC | inactive | inactive |  | inactive |  | inactive |  | inactive | inactive | inactive |  | inactive | inactive | inactive | inactive | inactive | inactive |  | inactive | inactive
CCOc1nc(F)cc2nc(S(=O)(=O)Nc3c(Cl)cccc3Cl)nn12 |  | inactive | inactive | inactive |  | inactive | inactive | inactive | inactive | inactive | inactive | inactive | inactive |  |  |  | inactive |  | inactive | inactive
Nc1ccc([N+](=O)[O-])cc1[N+](=O)[O-] | inactive | inactive |  |  | inactive | inactive | inactive | inactive | inactive | inactive | inactive |  | inactive | inactive | inactive |  | inactive |  |  | 
